BaF3 tox: parental Ba/F3 viability inhibition as JAK2V617F counter-screen | inhibition, % at 5.6 µM | AID 1486 | actives 1.1% (n = 220,000) | CellTiter-Glo ATP luminescence;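 active = inhibition above a per-campaign cutoff, the mean inhibition of all tested compounds plus 3 SD, cut at about 27% in these data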;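 note: 0% = DMSO wells and 100% = JAK Inhibitor I control wells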
KLF5 inhibitor: inhibitors of KLF5 expression; inhibition, % at 5 µM; AID 1700; DLD-1 KLF5 promoter-luciferase reporter, luminescence; actives 0.23% (n = 290,000);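 active = inhibition above a per-plate limit of that plate's mean compound inhibition plus 3 SD, cut at about 60% in these data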;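 note: 0% = DMSO wells and 100% = LY294002 at 200 µM; higher means less KLF5 promoter-driven luciferase light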
aSyn UTR inh: MLPCN primary screen, SNCA 5' untranslated region. actives 0.82% (n = 300,000). inhibition, % (tested at 7.5 µM). AID 1813. alpha-synuclein 5'UTR reporter, inhibitor activity; in the data active = inhibition above about 60%;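 note: H4 neuroglioblastoma cells stably carrying SNCA 5'UTR luciferase fusion; 0% = DMSO wells and 100% = positive control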
APP 5UTR inh: APP translation inhibition; actives 0.82% (n = 190,000); inhibition, % at 2 µM; SH-SY5Y APP 5'UTR-luciferase reporter, luminescence; AID 1285;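 active = inhibition above a set limit, derived from the sample mean plus 3 SD, cut at about 45% in these data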
IEC-6 tox-1: counter-screen for KLF5 inhibitors: cytotoxicity in IEC-6 cells. IEC-6 cytotoxicity, luminescence viability. inhibition, % at 5 µM. actives 0.78% (n = 290,000). AID 1825; in the data active = inhibition above about 22%;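 note: 0% = plate median of test compound wells and 100% = cytotoxic reference compound wells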
Ba/F3 V617F tox: loss of viability in JAK2V617F-driven Ba/F3 cells; Ba/F3 EpoR-JAK2V617F viability, ATP luminescence; inhibition, % at 5.6 µM; actives 1.1% (n = 220,000); AID 1446;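 active = inhibition above the campaign mean plus 3 SD over all tested compounds, cut at about 24% in these data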;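 note: cytokine-independent growth of Ba/F3 cells driven by EpoR plus mutant JAK2; 0% = DMSO-treated cells and 100% = JAK inhibitor I control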
KLF5 inh confirm: KLF5 inhibition, confirmation assay. shares compounds with KLF5 inhibitor. actives 79% (n = 610). inhibition, % at 4 µM. DLD-1 KLF5 promoter firefly luciferase reporter, luminescence;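 active = inhibition above a set limit taken from the earlier primary screen, cut at about 63% in these data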;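 note: 0% = DMSO wells and 100% = LY294002 at 200 µM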
IEC-6 tox-2: counter-screen for KLF5 inhibitors: cytotoxicity in rat IEC-6 cells. shares compounds with KLF5 inhibitor. IEC-6 rat intestinal cells, viability luminescence. inhibition, % at 4 µM. actives 56% (n = 610). AID 1905; in the data active = inhibition above about 23%;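 note: cells exposed to compounds for 48 hours before viability read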
Starred values were filed as active, the others as inactive; x = no result given. Hits are enriched below; roughly 2.1% of the tested compounds scored in any of these assays.

SMILES | BaF3 tox | KLF5 inhibitor | aSyn UTR inh | APP 5UTR inh | IEC-6 tox-1 | Ba/F3 V617F tox | KLF5 inh confirm | IEC-6 tox-2
O=S1(=O)N=C(N2CCN(Cc3ccc4c(c3)OCO4)CC2)c2ccccc21 | 8 | -13 | -25 | -1 | 6 | 3 | x | x
COc1ccc(C(=O)NNC(=O)c2ccccn2)cc1 | 11 | 77* | 79* | -125 | 24* | 12 | -127 | 1
CCOc1ccc(NC(=O)c2ccccn2)cc1 | 12 | 79* | 104* | -116 | 7 | 6 | 50 | 11
c1ccc(-c2noc(-c3ccc4ccccc4c3)n2)nc1 | 6 | 82* | 113* | 49* | 7 | 2 | 106* | 8
N#Cc1sc2nc(N3CCCCC3)c3c(c2c1N)CCCC3 | 5 | 2 | 50 | 9 | -2 | -1 | x | x
CCN(CC)c1ccc2cc(C(C)=O)c(=O)oc2c1 | 5 | -7 | -30 | -17 | 2 | -2 | x | x
Cc1cc(=O)oc2cc(OCCCC[n+]3ccccc3)ccc12 | -1 | -51 | -11 | x | -6 | -2 | x | x
CCCCN(C(=O)c1ccc(C)cc1)c1c(N)n(CCC)c(=O)[nH]c1=O | x | 12 | 9 | x | -10 | x | x | x
Cc1cc(-c2ccccc2)n(-c2cc(N/N=C/c3ccccc3O)ncn2)n1 | 76* | 70* | x | 96* | 3 | 69* | 88* | -6
CCC(=O)NC(c1cccs1)c1ccc2cccnc2c1O (centres undefined) | 59* | 78* | 80* | 85* | 28* | 77* | 91* | 81*
COc1ccc(OC)c(C2C3=C(COC3=O)Nc3cc4c(cc32)OCO4)c1 (centres undefined) | 91* | 88* | 89* | 95* | 94* | 96* | 92* | 82*
Cc1ccc(C(=O)Nc2ccccc2N2CCCCC2)o1 | x | -17 | -4 | x | 0 | x | x | x
Cn1c(CNC(=O)CNS(=O)(=O)c2ccc(Cl)cc2)cc(=O)n(C)c1=O | x | -23 | -35 | x | -1 | x | x | x
CC(C)(C)C(=O)Nc1ccc(NC(=O)c2ccco2)nc1 | x | 94* | 102* | x | 2 | x | 102* | 9
COc1ccc(N(CC(=O)N2CCN(c3ccc(Cl)cc3)CC2)S(=O)(=O)c2c(C)n[nH]c2C)cc1 | 8 | -3 | 28 | 19 | -2 | 2 | x | x
COc1ccc(-c2cc(C(=O)N3CCCC3)c3ccccc3n2)cc1 | x | -45 | -49 | x | 7 | x | x | x
Cc1cccc(NC(=S)NC(=O)/C=C/c2ccco2)c1 | 78* | 74* | -60 | 62* | 79* | 72* | 23 | 29*
COc1ccccc1-c1nnc2n1N=C(c1ccc(O)c(O)c1)CS2 | 92* | 80* | 97* | 95* | 1 | 95* | 92* | 14
Oc1ccc(-c2nc(-c3ccc(O)c(O)c3)cs2)cc1 | 81* | 69* | 36 | 94* | -1 | 88* | 48 | -1
CCn1c2ccccc2c2cc([N+](=O)[O-])ccc21 | 7 | -11 | 9 | -18 | -6 | -2 | x | x
COc1ccc(/C=C/c2nc3ccccc3n2C)cc1 | 31* | 68* | 109* | 19 | 12 | 26* | 96* | 34*
COc1ccccc1N=Nc1ccc(O)c2ncccc12 | x | 75* | 37 | x | 4 | x | 47 | 1
O=[N+]([O-])c1ccc(C[n+]2cc(-c3ccccc3)n3c2CCCCC3)cc1 | 10 | 10 | 3 | 4 | 0 | -3 | x | x
COc1ccc(O)c(/C=N/NC(=O)CCC(=O)Nc2ccc(F)cc2)c1 | x | -3 | 2 | x | -5 | x | x | x
CCCC1=Nc2cc(C(=O)NCCCOC(C)C)ccc2Sc2ccccc21 | 11 | 62* | 11 | 2 | 5 | 7 | 16 | 19
CC(C)(C)c1ccc(C(=O)O/N=C(\N)c2ccccn2)cc1 | x | 89* | 94* | x | -2 | x | 96* | -12

Compound activity from PubChem BioAssay.
